Screens from PubChem.
Dicer inh: inhibitors of Dicer pre-microRNA processing, primary screen, biochemical, cat-ELCCA, chemiluminescence | Endoribonuclease Dicer (Homo sapiens), Q9UPY3 | cat-ELCCA pre-miR-21 Dicer processing; active compounds read high | z-score at 25 µM | 6% of 47,000 active; in the data active = z-score above about 3, passing the limit was not always enough;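 note: higher signal means more uncleaved substrate so more Dicer inhibition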
Hits are given with their value; - = inactive. The entries come from a sample that favours hits as a whole.

SMILES	Dicer inh
Cc1cc(C)nc(SCC(=O)N2CCc3ccccc3C2)n1	-
S=C(Nc1ccc(Cl)cc1)SCc1c(Cl)cccc1Cl	-
CC(=O)c1ccccc1C(=O)c1ccc(Cl)cc1	58.7
CC(C)(C)C(=O)/C(C#N)=C/c1ccc(C(F)(F)F)cc1	3.2
NNC(=O)c1cc(C(F)(F)F)cc(C(F)(F)F)c1	-
CCOC(=O)c1c(C)nc2ccc(Cl)cc2c1-c1ccccc1	-
CCSCCOC(=O)C1=C(C)NC2=C(C(=O)CCC2)C1c1cccc(Oc2ccccc2)c1 (configuration not stated)	6.02
Cc1ccc(C(=O)CSC2=NCCCCC2)cc1	-
COC(=O)C1=C(C)Nc2nc3ccccc3n2C1c1ccc(F)cc1 (configuration not stated)	-
Oc1ccccc1-c1ccnc2cc(-c3ccc(Cl)cc3)nn12	3.3
CC1=C(C(=O)OCCc2ccccc2)C(c2ccc(Br)cc2)C2=C(CCCC2=O)N1 (configuration not stated)	-
O=S(=O)(c1ccc(OC(F)(F)F)cc1)N1CCN(S(=O)(=O)c2cc(Cl)cc(Cl)c2)CC1	-
COc1ccc2c(c1)C(C)CC(C)(C)N2C(=O)CSc1ncn[nH]1 (configuration not stated)	-
O=C(NCCN1CCN(Cc2ccccc2)CC1)Nc1ccc(OCc2ccccc2)cc1	-
O=C1CCC(=O)N1CNc1cc(Cl)c(Cl)cc1Cl	-
CCOC(=O)C1CCN(c2ccc(C(C)=O)cc2N)CC1	-
O=C(O)CS/C(=N\S(=O)(=O)c1ccccc1)Nc1cccc(Cl)c1	-
CCOC(=O)c1c(N)sc(C)c1C	-
CCOC(=O)C(C)Oc1cc(OC(C)C(=O)OCC)c2c(=O)cc(-c3ccccc3)oc2c1 (configuration not stated)	4.1
COc1ccc(O)c(C2=NN3C(C2)c2cc(Cl)ccc2OC3c2ccncc2)c1 (configuration not stated)	-
CN1CCc2c(sc3c2C(=O)NC(c2ccc(OCc4ccccc4)cc2)N3)C1 (configuration not stated)	-
CCN1CCN(Cc2ccc3cccnc3c2O)CC1	-
CC1(C)CC(=O)C(C(C2=C(O)CC(C)(C)CC2=O)c2cc(Br)ccc2O)C(=O)C1 (configuration not stated)	-
Cc1ccc(-c2cnc(NCc3ccc(Cl)cc3)n2C)cc1	3.2
O=S(=O)(O)c1ccc2nc(-c3ccccc3)[nH]c2c1	-
SMILES	Dicer inh
CCn1c[n+](CC(O)COc2ccc(OC)cc2)c2ccccc21 (configuration not stated)	-
COc1ccc(C(=O)CC2(O)C(=O)N(C(C)C)c3ccccc32)cc1OC (configuration not stated)	-
Cn1c(Sc2nc3ccc(Cl)cc3s2)nnc1-c1ccc2ncccc2c1	-
O=C1CCC(c2ccccc2)C(O)=C1C=Nc1cccc(C(F)(F)F)c1 (configuration not stated)	-
CSc1sc(-c2ccnc(SCC(=O)c3ccccc3)n2)c(-c2ccccc2)c1C#N	-
Cc1cc(NC(=O)c2sc3nc4c(c(-c5cccs5)c3c2N)CN(C)CC4)no1	-
O=C1C2ON(c3ccccc3)C(c3ccccc3O)C2C(=O)N1c1ccc(F)cc1 (configuration not stated)	-
CC1=C(C(=O)Nc2cc(C)ccn2)C(c2ccc(Cl)cc2)C2=C(CC(C)(C)CC2=O)N1 (configuration not stated)	-
Cc1nn(-c2ccccc2)cc1/C=N/NC(=O)Cn1nc2n(c1=O)-c1ccccc1SC2	-
CCn1c(/C=C/c2cccc(Br)c2)nc2ccccc2c1=O	-
CCCc1c(NC(=O)Nc2ccc(F)cc2)cnn1-c1ccccc1	-
Oc1ccccc1C1=NN2C(C1)c1cc(Cl)ccc1OC2c1ccsc1 (configuration not stated)	12
CCN(CC)Cc1cc(C(C)C)c(O)c(C(C)C)c1	4.1
CN1C(=O)COc2ccc(-c3ccnc4cc(-c5ccc(Cl)cc5)nn34)cc21	-
O=C(Nc1ccc(-n2nc(C(F)(F)F)cc2C(F)(F)F)cc1)Nc1ccc(F)cc1F	-
COc1ccccc1-c1noc(CSc2nc(N)cc(=O)[nH]2)n1	-
COC(=O)C(C)OC(=O)c1ccc(Oc2nc(N(C)C)nc(N(C)C)n2)cc1 (configuration not stated)	-
Nc1cc(=O)[nH]c(=O)n1-c1ccccc1	-
COc1ccc(OC2C(=O)N(CCc3ccc(F)cc3)C2c2ccc3c(c2)OCO3)cc1 (configuration not stated)	3.3
CCOC(=O)CNC(=O)c1ccccc1Cl	-
c1ccc(NCc2ccc3c(c2)OCO3)cc1	-
COC(=O)C1=C(C)Nc2nnnn2C1c1ccc(OCc2ccccc2)c(OC)c1 (configuration not stated)	-
O=c1cc(CSc2ccc(Cl)cc2)nc(N2CCN(Cc3ccc4c(c3)OCO4)CC2)[nH]1	-
Cn1c2c(c(=O)[nH]c1=O)C(c1ccccc1)C1=C(N2)c2ccccc2C1=O (configuration not stated)	3
CCOC(=O)c1sc(/S(C)=N/S(=O)(=O)c2ccccc2)c2c1CCC=C2 (configuration not stated)	-
SMILES	Dicer inh
Cc1cc(=O)oc2c1C(=O)CC(C)(C)C2	-
COc1ccc(NS(=O)(=O)c2ccc(Cl)cc2)c([N+](=O)[O-])c1	-
COC(=O)c1ccc(CN(C)C)o1	5.8
COc1ccc(Nc2n[nH]c3c2CCc2ccccc2-3)cc1	-
CCCCCCCNC1CC(=O)N(c2ccc(Cl)cc2)C1=O (configuration not stated)	-
Cc1onc(-c2c(Cl)cccc2Cl)c1NC(=O)SCc1c(Cl)cccc1Cl	-
CCc1ccc(CN2CCN(C3CCCCC3)CC2)cc1	-
COCCOC(=O)c1c(C)oc2ccc(O)cc12	-
Cc1ccc(C2Nc3c(C)ccc(C(=O)O)c3C3C=CCC32)cc1 (configuration not stated)	3.28
O=C(NCc1ccc(Cl)cc1Cl)c1cccnc1Sc1cccc(Cl)c1	-
CCc1ccc(C2CC(=O)NC(SCC(=O)OCc3ccccc3)=C2C#N)cc1 (configuration not stated)	-
Cc1cc(NNC(=O)c2ccccc2Cl)nc2c1c(C)nn2C	-
O=C1CC(c2ccc3c(c2)OCO3)c2c(n[nH]c2-c2ccc(Cl)cc2)N1 (configuration not stated)	-
O=C(O)C1CC(=O)N(c2ccc(Oc3ccccc3)cc2)C1 (configuration not stated)	-
O=C1CC2(CCCC2)CC(=O)N1Cc1csc2ccccc12	-
CCCCn1c2ccccc2c2ccccc21	-
COc1cccc(C2Sc3ccccc3NC3=C2C(=O)c2ccccc23)c1OC (configuration not stated)	3.6
Cc1c(NC(=O)Nc2ccc(Cl)cc2Cl)sc2nc(-c3ccc(Cl)cc3)nn12	-
Cn1c(-c2ccc(F)cc2)cnc1NCc1cc(Br)ccc1F	3.1
Cc1ccc(N2C(=O)c3oc4ccccc4c(=O)c3C2c2ccc(O)cc2)nc1 (configuration not stated)	4.4
N#C/C(=N\Nc1ccc(Cl)cc1)C(=O)C1CC1	-
CCN1C(=O)C2(/C(=C(/O)c3ccc(C)c(F)c3)C(=O)C(=O)N2CCOC)c2ccccc21 (configuration not stated)	8.7
N=C(N)SCc1c(F)cccc1Cl	-
O=C(CSc1nnc2c(n1)[nH]c1ccccc12)Nc1nnc(-c2ccccc2)s1	-
Cc1ccc(O)c(C2Nc3ccccc3NC3=C2C(=O)CC(C)(C)C3)c1 (configuration not stated)	-
SMILES	Dicer inh
C=CCNC(=S)NNC(=O)c1ccc(S(=O)(=O)N(CCC)CCC)cc1	-
COC(=O)CCC(=O)Nc1ccc(C)cc1	-
Cc1cccc2[nH]c(-c3ccc(N)cc3)nc12	6.8
O=C1CSc2ccc(C(F)(F)F)cc2N1	-
FC(F)(F)c1cccc(NN=C2C3CC4CC(C3)CC2C4)n1	-
COc1ccc(-c2nnc(Nc3cccc(O)c3)c3ccccc23)cc1	3.91
Nc1ccccc1Sc1cc(Sc2ccccc2N)c([N+](=O)[O-])cc1Cl	-
CC(=O)c1cc(-n2nc3ccccc3n2)c(O)c(-n2nc3ccccc3n2)c1O	-
Cc1cc(S(N)(=O)=O)c(C)cc1Cl	-
COc1ccc(O)c(C2=NN3C(C2)c2cc(Cl)ccc2OC3c2ccsc2)c1 (configuration not stated)	-
CC(C)OC(=O)c1cccc(C(=O)O)n1	-
O=c1c2ccccc2cnn1-c1ccc2ccccc2c1	-
